# Tgondii IFNg: blocks Toxoplasma gondii growth in the presence of IFN-gamma; Toxoplasma gondii growth in IFN-gamma-treated host cells; stronger effect = lower value; activity change, negative = inhibition, % (no concentration beside the values); 3.8% of 69,000 active; AID 1259416; in the data active = activity change below about -70%, passing the limit was not always enough;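 note: host cells are HeLa cells infected with Toxoplasma gondii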
# * hit, by the source's call; i = inactive; ! = not active in a repeat. This is one part of a sample in which hits are shown more often than they occur.
SMILES,Tgondii IFNg
C[C@]12CC[C@H]3[C@@H](CCC4=CC(=O)CC[C@@H]43)[C@@H]1CC[C@@H]2O,-76*
Fc1ccc(C(OCCN2CCCC2)c2ccc(Br)cc2)cc1 (centres undefined),-62
CC(=O)C1CCC2C3CCC4CC(=O)CC[C@]4(C)C3CCC12C (some centres undefined),-4
COCc1cncc2c1CCN(CC(C)C)C2,-2
O=C(Nc1ccc(Br)cc1)c1cc2cccnc2n(Cc2ccccc2)c1=O,393
N#Cc1cccc(NC2COC3(CCCN(CC(=O)O)C3)C2)n1 (centres undefined),59
CN1C[C@@H](COCc2cccnc2)[C@]2(CCN(C(=O)N(C)C)C2)C1,1
COCc1cncc2c1CCN(C1CCOC1)C2 (centres undefined),-109*
C[C@H]1OC(O[C@H]2[C@@H](O)CC(O[C@H]3[C@@H](O)C[C@H](O[C@H]4CC[C@]5(C)C6CC[C@]7(C)[C@@H](C8=CC(=O)OC8)[C@@H](O)C[C@]7(O)[C@@H]6CC[C@@H]5C4)O[C@@H]3C)O[C@@H]2C)C[C@H](O)C1O (some centres undefined),-73*
C[C@]12CCC3[C@@H](CC[C@@H]4C[C@H](O)CC[C@]34C)[C@@H]1CCC2=O (some centres undefined),37
COc1ccc(NC(=O)c2cc3cccnc3n(Cc3ccc(Cl)cc3)c2=O)cc1,i
COc1cccc(NC(=O)c2cc3cccnc3n(Cc3ccccc3)c2=O)c1,6
Cc1nc([C@H]2C[C@@H]3CCN(Cc4c(C)noc4C)C[C@@H]3O2)n[nH]1,4
Cc1ccc(NC(=O)c2cc3cccnc3n(Cc3ccccc3F)c2=O)cc1F,49
COc1ccc2c(c1)C1(CCN(C(=O)c3scnc3C)CC1)CC2CC(=O)O (centres undefined),-9
CCc1ccccc1NC(=O)c1c(O)c2cccnc2n(Cc2ccccc2)c1=O,-88*
C=CCN1CCN(Cc2nccn2C)Cc2cccnc21,-6
Cc1ccc(NC(=O)c2cc3cccnc3n(Cc3ccc(F)cc3)c2=O)cc1C,99
C=CCOC1C2CCC1N(Cc1cccc(C)n1)CCO2 (centres undefined),-71*
CC(C)N(C)CC1COC2(CNCCOC2)C1 (centres undefined),-8
Cn1ccnc1C1(O)CCCC2CNCC21 (centres undefined),29
CN(C)C(=O)Oc1cc(=O)n(C)c2ccccc12,-21
CCN1C[C@H]2[C@H](OC)CCN(C(=O)c3ncccn3)[C@H]2C1,171
Clc1ccc(CSC(Cn2ccnc2)c2ccc(Cl)cc2Cl)cc1 (centres undefined),-84*
Fc1ccc(C(OCCN2CCN(C/C=C/c3ccccc3)CC2)c2ccc(F)cc2)cc1,-81*!
SMILES,Tgondii IFNg
O=C(O)CN1C[C@@H]2C(NC(=O)c3ccno3)[C@H]2C1 (some centres undefined),-29
CCN1CCC2OCCCC2(COCc2cccc(C)n2)C1 (centres undefined),80
CC(C)N1C[C@H]2COC[C@@H](CC(=O)NCCc3ccccn3)[C@H]2C1,0
CCCCNC(=O)c1cc2cccnc2n(Cc2ccccc2)c1=O,-6
O=C(Nc1ccc2c(c1)OCO2)c1c(O)c2cccnc2n(Cc2ccccc2)c1=O,113
CCN1C[C@H]2CN(Cc3nccn3C)C[C@H]2C1=O,-4
Cc1nc(CC(=O)N2C[C@H]3C[C@@H](C2)c2cccc(=O)n2C3)cs1,38
Cc1nc(CN2CCN(C(=O)Cc3ccc4c(c3)CC(C)O4)CC2)cs1 (centres undefined),9
Fc1cc(F)c2c(c1)[C@H]1C=CC[C@H]1C(c1cccnc1)N2 (some centres undefined),-74*
CC(=O)O[C@H]1C[C@H](O[C@H]2[C@@H](O)C[C@H](O[C@H]3[C@@H](O)C[C@H](O[C@H]4CC[C@@]5(C)C(CCC6C5C[C@@H](O)[C@]5(C)[C@@H](C7=CC(=O)OC7)CC[C@]65O)C4)O[C@@H]3C)O[C@@H]2C)O[C@H](C)[C@H]1O[C@@H]1O[C@H](CO)[C@@H](O)[C@H](O)[C@H]1O (some centres undefined),-73*
Cc1ccc(NC(=O)c2cc3cccnc3n(Cc3ccccc3F)c2=O)cc1Cl,39
Cc1cc(C(=O)N2CCN(C)C3(CCN(C)CC3)C2)nc(C)n1,11
O=[N+]([O-])c1ccc(O)c([N+](=O)[O-])c1,-79*!
CC(NC(=O)c1c(O)c2cccnc2n(Cc2ccccc2)c1=O)c1ccc(F)cc1 (centres undefined),-113*
CC(C)N1CCO[C@@H]2CN(Cc3nccs3)C[C@@H]21,5
C/C=C/CC(=O)N1CCCC2(CCN(C)CC2)CC1,-1
c1ccc(COC[C@@H]2CCC3C(CCN3Cc3ccoc3)O2)nc1 (some centres undefined),-3
O=C(NCc1cccs1)c1cc2cccnc2n(Cc2ccccc2)c1=O,-62
CCc1ccc(CN2C[C@H](OC)[C@@H]3COC[C@@H]32)o1,1
O=C(Nc1cc(F)ccc1F)c1c(O)c2cccnc2n(Cc2ccccc2)c1=O,164
C[C@]12CC[C@H](O)C[C@H]1CC[C@@H]1[C@@H]2C[C@@H](O)[C@]2(C)[C@@H](C3=CC(=O)OC3)CC[C@]12O,-87*
Cn1cc(CN2CC3(CCN(C(=O)c4cccnc4)C3)C2)cn1,-5
CCCCc1ccc(NC(=O)c2cc3cccnc3n(Cc3ccc(F)cc3)c2=O)cc1,90
CC(=O)O[C@@H]1C[C@@]2(C)[C@H](c3ccoc3)C[C@H]3O[C@]32[C@]2(C)C(=O)C(=O)C3C(C)(C)C(=O)C=C[C@]3(C)C12 (some centres undefined),-83*
CCN1C[C@H]2[C@@H](OC)CCN(C(=O)c3ncccn3)[C@H]2C1,41
SMILES,Tgondii IFNg
Cc1cccc(C)c1NC(=O)c1cc2cccnc2n(Cc2ccccc2)c1=O,-17
CC(C)N1C2CCC1CN(c1ncccn1)C2,104
C=CCN1CCN(CC2CCOCC2)Cc2cccnc21,-29
Fc1cccnc1O[C@@H]1CC[C@@H]2[C@@H]1OCCN2CC1CCOCC1,-64
CNC(=O)[C@H]1C[C@@H]2OCC[C@@H]2N(Cc2ccc3ccccc3n2)C1,8
COc1ccc(CNC(=O)c2cc3cccnc3n(Cc3ccc(Cl)cc3)c2=O)cc1,-113*
Cc1ccc(CNC(=O)c2cc3cccnc3n(Cc3ccc(Cl)cc3)c2=O)cc1,30
O=C(NCc1ccc2c(c1)OCO2)c1c(O)c2cccnc2n(Cc2ccccc2)c1=O,-77*
COCCNC(=O)C[C@H]1COC[C@H]2CN(Cc3ccncc3)C[C@@H]12,-29
O=S(=O)(c1ccc(F)cc1)N1CC2CNCC2C1 (centres undefined),90
Cc1cccc(CN2CC[C@@H]3OCCN(S(=O)(=O)C4CC4)[C@@H]3C2)n1,-4
O=C(NCc1cccc(Cl)c1)c1c(O)c2cccnc2n(Cc2ccccc2)c1=O,-107*
O=C(NCc1ccc(Cl)cc1)c1cc2cccnc2n(Cc2ccccc2)c1=O,-66
Cc1ccc(Cl)cc1NC(=O)c1cc2cccnc2n(Cc2ccc(F)cc2)c1=O,98
COc1ccc(CNC(=O)c2cc3cccnc3n(Cc3ccc(F)cc3)c2=O)cc1,-43
CCOC1C2CCC1N(Cc1cnn(C)c1)C2 (centres undefined),43
O=C(Nc1cccc(C(F)(F)F)c1)c1cc2cccnc2n(Cc2ccccc2F)c1=O,-19

# Bioassay records as filed in PubChem.
